Rab9 prom act: activators of Rab9 promoter; Potency, µM (top dose mostly 9.22 µM), hits mostly activators; Huh7 Rab9 promoter-luciferase reporter, luminescence, 24 h; 320,000 compounds, 2.8% hits; also: nearly all actives have a fitted effect of over 60% in size
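Quantitative HTS format; Huh7 Rab9-luciferase reporter cells (1500/well) receive compound 2 h post-plating, incubate 24 h at 37 °C, then get luciferase reagent for 10 min before luminescence reading.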
FLuc counter: counter-screen for miR-21 project: firefly luciferase inhibitors or activators; AID 588342; purified FLuc, Km substrates, luminescence inhibition; Potency, µM (top dose mostly 57.5 µM), actives largely listed as inhibitors; P08659; 360,000 compounds, 6.9% hits; also: nearly all actives have a fitted effect of over 55% in size
Target sequence (P08659 whole entry, looked up): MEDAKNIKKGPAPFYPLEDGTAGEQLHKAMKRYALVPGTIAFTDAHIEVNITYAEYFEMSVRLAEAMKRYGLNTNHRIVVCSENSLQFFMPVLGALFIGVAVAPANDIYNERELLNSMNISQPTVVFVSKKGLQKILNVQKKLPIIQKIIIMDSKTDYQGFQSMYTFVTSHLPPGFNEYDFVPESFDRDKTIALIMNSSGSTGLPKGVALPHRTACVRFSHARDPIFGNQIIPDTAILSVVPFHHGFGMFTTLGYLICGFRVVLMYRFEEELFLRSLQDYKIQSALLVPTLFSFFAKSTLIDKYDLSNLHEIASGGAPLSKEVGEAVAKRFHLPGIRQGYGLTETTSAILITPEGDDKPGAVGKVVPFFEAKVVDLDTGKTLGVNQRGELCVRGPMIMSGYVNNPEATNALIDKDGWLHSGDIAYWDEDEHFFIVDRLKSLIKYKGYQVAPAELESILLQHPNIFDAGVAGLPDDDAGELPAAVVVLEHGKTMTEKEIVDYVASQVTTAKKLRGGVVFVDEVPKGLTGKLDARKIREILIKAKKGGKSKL
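Purified P. pyralis luciferase (10nM final) with 10uM D-luciferin and 10uM ATP (Km levels) in 50mM Tris acetate pH 7.5, 10mM Mg acetate, 0.01% Tween-20, 0.05% BSA; qHTS 6-point titration, ~60 µM downward; luminescence read.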
Luc counter: counter-screen: inhibitors of Kinase-Glo firefly luciferase; Kinase-Glo luciferase, ATP luminescence, 8 min; 200,000 compounds, 0.28% hits; Potency, µM (top dose mostly 38.3 µM), usual class: inhibitors; Q27757; AID 1379; also: nearly all actives have a fitted effect of over 60% in size
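Kinase-Glo luciferase light output from ATP and luciferin was measured with 10 uM ATP, within the enzyme's linear range. Buffer: 50 mM imidazole pH 7.2, 50 mM KCl, 7 mM MgCl2, 0.01% Tween 20, 0.05% BSA; luminescence read after 8 min at ambient temperature.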
ELG1 genotoxic: induces genotoxicity in HEK293T cells with luciferase-tagged ELG1. HEK293T ELG1-luciferase reporter, luminescence, 16 h. Potency, µM (titrated, usually from 46 µM), most hits filed as activators. 330,000 compounds, 1.3% hits. AID 504466; also: nearly all actives have a fitted effect of over 60% in size
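Quantitative HTS format in 1536-well plates. HEK293T ELG1-luciferase reporter cells receive test compound and are incubated 16 hr at 37 °C, 5% CO2; ONE-Glo added, 30 min room temperature, then luminescence read.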
NPC1 prom act: activates the NPC1 promoter. Huh7 NPC1 promoter luciferase reporter, 24 h. Potency, µM (series often up to 9.22 µM), most hits filed as activators. 320,000 compounds, 2.4% hits. AID 485313; also: nearly all actives have a fitted effect of over 60% in size
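Compounds in DMSO were transferred onto Huh7 NPC1-luciferase reporter cells pre-incubated 2 h; after 24 h at 37 °C, Amplite reagent was dispensed and luminescence recorded 10 min later.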
SMN2 splice enh: SMN2 splice variant enhancement; HEK293 SMN2-luciferase splicing reporter, luminescence, 30-36 h; Potency, µM (top dose mostly 46.1 µM), actives largely listed as activators; 210,000 compounds, 2.8% hits; also: nearly all actives have a fitted effect of over 55% in size
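HEK293 cells carry an SMN2 […]–luciferase reporter in which exon 7 inclusion puts luciferase in frame. Cells were plated 10-12 h before compound addition, then incubated 30-36 h at 37C. ONE-Glo luminescence was read; sodium butyrate at 4.5 mM final served as control.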
Large screens that a line does not name were inactive. Most compounds without a hit are left out; they make up all but 7.4% or so of the library. Calls follow the shape of the dose curve; as a rule, active = well fitted curve in the direction sought with a large enough effect; inconclusive = small, poorly fitted or top-dose-only effect, or another doubt; inactive = no such curve, though single readings can be large; an effect the other way counts as inactive or inconclusive.

Cc1ccc(NC(=O)c2ccc(NC(=O)c3ccccc3)cc2)cc1C	Rab9 prom act inconclusive, FLuc counter 27µM, ELG1 genotoxic inconclusive, NPC1 prom act inconclusive (no result: Luc counter, SMN2 splice enh)
COc1cccc(OC(=O)CSc2nnc(-c3ccccc3OC)o2)c1	none (no result: Rab9 prom act, Luc counter, ELG1 genotoxic, NPC1 prom act, SMN2 splice enh)
CCOC(=O)N1CCN(S(=O)(=O)c2ccc(C(=O)Nc3nc4ccccc4s3)cc2)CC1	none
COC(=O)c1cc(-c2ccc(NC(C)=O)cc2)nc2ccccc12	FLuc counter 12µM
Cc1cc2oc(C(=O)Nc3cccc(-c4nc5ccccc5o4)c3)c(C)c2cc1C	none (no result: Rab9 prom act, Luc counter, ELG1 genotoxic, NPC1 prom act, SMN2 splice enh)
O=C1/C(=C\c2cccnc2)CCc2ccccc21	FLuc counter 6µM (no result: Luc counter, SMN2 splice enh)
Oc1ccc(/C=N/Nc2nc(-c3ccc(Cl)cc3)cc(C(F)(F)F)n2)cc1	FLuc counter 27µM
CCN(CC)S(=O)(=O)c1ccc2c(c1)N(CC(=O)N1CCN(c3cccc(OC)c3)CC1)C(=O)CO2	none (no result: Rab9 prom act, Luc counter, ELG1 genotoxic, NPC1 prom act, SMN2 splice enh)
COc1ccc(OCC(=O)Nc2nonc2NC(=O)COc2ccc(OC)cc2)cc1	FLuc counter 1.9µM
COc1cc(NC(=O)c2ccc3nsnc3c2)cc(OC)c1OC	none (no result: Luc counter, SMN2 splice enh)
O=C(COc1ccc(Cl)cc1)Nc1ccc2nc(SCC(=O)N3CCCC3)sc2c1	none (no result: Rab9 prom act, Luc counter, ELG1 genotoxic, NPC1 prom act, SMN2 splice enh)
COc1ccc(OC)c(NC(=O)c2cn3c4c(ccc(Cl)c4c2=O)OC(C)C3)c1 (stereo not given)	none (no result: Rab9 prom act, Luc counter, ELG1 genotoxic, NPC1 prom act, SMN2 splice enh)
CC(=O)Nc1ccc(Nc2nc(-c3sc(C)nc3C)cs2)cc1	FLuc counter 21.3µM (no result: Luc counter, SMN2 splice enh)
COc1ccc(-c2ccc(-c3nnc(-c4ccncc4)o3)cc2)cc1	FLuc counter inconclusive
COC(=O)[C@H](COC(C)(C)C)NC(=O)O[C@@H]1Cc2cc(OC)ccc2O[C@H]1c1cccc(OC)c1	none (no result: Rab9 prom act, FLuc counter, ELG1 genotoxic, NPC1 prom act)
Cc1ccc(NC(=O)CNC(=O)c2ccco2)cc1Cl	none (no result: Luc counter, SMN2 splice enh)
O=C(O)c1ccc(COc2ccc3c(c2)CCC3)cc1	Rab9 prom act inconclusive, FLuc counter 5.36µM, NPC1 prom act inconclusive (no result: Luc counter, SMN2 splice enh)
CCN(Cc1ccccc1)C(=O)CCc1c(C)nc2c(c(C)nn2-c2ccc(C)c(C)c2)c1C	none (no result: Rab9 prom act, Luc counter, ELG1 genotoxic, NPC1 prom act)
O=C(OCC(=O)c1ccc[nH]1)c1ccc(Cl)c(Cl)c1	none (no result: Rab9 prom act, FLuc counter, Luc counter, NPC1 prom act, SMN2 splice enh)
Cc1cccc(NC(=S)NNC(=O)c2ccco2)c1	FLuc counter inconclusive
O=C(CSc1n[nH]c(-c2ccccc2)n1)N1CCN(c2ccccc2F)CC1	none (no result: Rab9 prom act, Luc counter, ELG1 genotoxic, NPC1 prom act, SMN2 splice enh)
Cc1cccc(C(C)C)c1NC(=O)c1ccc2c(c1)CCN2S(C)(=O)=O	none (no result: Rab9 prom act, Luc counter, ELG1 genotoxic, NPC1 prom act)
O=C(Nc1ccc(-c2nc3cccnc3s2)cc1)c1ccc(Cl)nc1	Rab9 prom act 0.71µM, FLuc counter inconclusive, NPC1 prom act 0.89µM (no result: Luc counter, SMN2 splice enh)
CN(C)S(=O)(=O)c1cccc(NC(=S)N/N=C/c2ccc(O)c(O)c2O)c1	FLuc counter 13.5µM (no result: Luc counter, SMN2 splice enh)
CCN(CC(=O)Nc1ccc(OC)cc1)C(=O)c1ccc2ccccc2c1	none (no result: Rab9 prom act, FLuc counter, Luc counter, NPC1 prom act, SMN2 splice enh)
Cc1nn(C)cc1C(=O)Nc1ccc2c(c1)OCCO2	Rab9 prom act 3.16µM, FLuc counter 12µM, ELG1 genotoxic inconclusive, NPC1 prom act 4.47µM (no result: Luc counter, SMN2 splice enh)
CCc1nnc(NC(=O)CSc2nc3c(cc2C#N)CCC3)s1	Rab9 prom act 2.2µM, FLuc counter 0.85µM, ELG1 genotoxic inconclusive, NPC1 prom act 2.8µM, SMN2 splice enh 13µM
O=C1/C(=C/c2cccnc2)CC/C1=C\c1cccnc1	FLuc counter inconclusive
CCOC(=O)c1csc(N/N=C2\CCCc3ccccc32)n1	FLuc counter inconclusive (no result: Luc counter, SMN2 splice enh)
COc1ccc(C(=O)Nc2ccccc2C(=O)Nc2cc(C)ccn2)cc1	Rab9 prom act 3.5µM, FLuc counter 1.3µM, NPC1 prom act 1.8µM (no result: Luc counter, SMN2 splice enh)
